Laboratory results from PubChem BioAssay (NCATS).
Records with an inconclusive call do not appear. Calls of active or inactive are those of the source. Calls follow the shape of the dose curve; as a rule, active = well fitted curve in the direction sought with a large enough effect; inconclusive = small, poorly fitted or top-dose-only effect, or another doubt; inactive = no such curve, though single readings can be large; an effect the other way counts as inactive or inconclusive.

Assay: qHTS of pediatric cancer cell lines to identify multiple opportunities for drug repurposing: Primary screen for TC32 cells (AID 1347089); also: nearly all actives have a fitted effect of over 60% in size
Conditions: TC32 Ewing sarcoma viability, CellTiter-Glo luminescence, 48 h; series mostly up to 45.8 µM
Procedure, shortened: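 A viability screen of TC32 cells was run over 48 h, with primary MIPE doses spanning 0.78 nM–46 µM and NPC doses 0.59 nM–46 µM. ATP luminescence (CellTiter-Glo) served as the read-out.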

Row | Compound | Potency
1 | CN1[C@H]2CC(O)C[C@H]1[C@H]1O[C@H]12 (some centres not stated) | inactive
2 | Cc1c(C(=O)Nc2cccc(C(F)(F)F)c2)cc(-c2ccccc2)n1CCCN1CCOCC1 | inactive
3 | C=C[C@@H]1CN2CCC1C[C@@H]2[C@@H](O)c1ccnc2ccccc12 (some centres not stated) | inactive

Assay: qHTS of pediatric cancer cell lines to identify multiple opportunities for drug repurposing: Primary screen for A673 cells (AID 1347092); also: potency is read from the fitted curve at half-maximal effect; nearly all actives have a fitted effect of over 45% in size
Conditions: A673 Ewing sarcoma viability, CellTiter-Glo ATP luminescence, 48 h; series mostly up to 46 µM
Procedure, shortened: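 Titration-based qHTS on A673 cells: MIPE compounds spanned 11 points (0.78 nM to 46 µM final), NPC compounds 8 points (0.59 nM to 46 µM final). Viability after 48 h was measured by ATP luminescence.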

Row | Compound | Potency
4 | CCCCCCCCCCCCCCCC[N+](C)(C)C | 4.22 µM (active)
5 | CN1[C@H]2CC(O)C[C@H]1[C@H]1O[C@H]12 (some centres not stated) | 18.7 µM (active)
6 | Cc1c(C(=O)Nc2cccc(C(F)(F)F)c2)cc(-c2ccccc2)n1CCCN1CCOCC1 | 11.8 µM (active)
7 | C=C[C@@H]1CN2CCC1C[C@@H]2[C@@H](O)c1ccnc2ccccc12 (some centres not stated) | 18.7 µM (active)
